Only some compounds are listed: those with a hit (about 0.87% of all), similar ones and a draw of the others.
WRN helicase inh-1 – WRN helicase (human) inhibition. Q14191. WRN helicase unwinding, fluorescent forked duplex, kinetic. Potency, µM (series often up to 114 µM), inactives show top-dose activity change, negative = inhibition, usual class: inhibitors. 360,000 tested, 0.46% active; note: % is set by controls: 0 for no effect and ±100 for the full control effect; nearly all actives have a fitted effect of over 55% in size
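Fluorescence dequenching readout, ex 525 nm/em 598 nm, kinetic mode: forked duplex DNA (100 nM final) with adjacent fluorophore and quencher unwound by WRN (20 nM final) with 2 mM ATP. Compound preincubation 15 min, room temperature.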
BLM helicase inh-1 – blocks DNA unwinding by human BLM helicase. P54132. recombinant BLM DNA unwinding, fluorescence dequenching. Potency, µM (series often up to 56.1 µM), without a hit: at the top dose activity change, negative = inhibition, usual class: inhibitors. 350,000 tested, 0.2% active. AID 2528;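 note: plate controls were vehicle for no effect and no enzyme for full effect; nearly all actives have a fitted effect of over 35% in size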
RECQ1 inh-1 – RECQ1 (human) helicase inhibition; RECQ1 DNA unwinding, red fluorescence kinetic read; P46063; AID 2549; 240,000 tested, 0.54% active; Potency, µM (series often up to 57.3 µM), inactives show at the top dose activity, negative = inhibition, usual class: inhibitors;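 note: plate controls were vehicle for no effect and no enzyme for full effect; nearly all actives have a fitted effect of over 30% in size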
Target sequence (P46063 whole entry, looked up): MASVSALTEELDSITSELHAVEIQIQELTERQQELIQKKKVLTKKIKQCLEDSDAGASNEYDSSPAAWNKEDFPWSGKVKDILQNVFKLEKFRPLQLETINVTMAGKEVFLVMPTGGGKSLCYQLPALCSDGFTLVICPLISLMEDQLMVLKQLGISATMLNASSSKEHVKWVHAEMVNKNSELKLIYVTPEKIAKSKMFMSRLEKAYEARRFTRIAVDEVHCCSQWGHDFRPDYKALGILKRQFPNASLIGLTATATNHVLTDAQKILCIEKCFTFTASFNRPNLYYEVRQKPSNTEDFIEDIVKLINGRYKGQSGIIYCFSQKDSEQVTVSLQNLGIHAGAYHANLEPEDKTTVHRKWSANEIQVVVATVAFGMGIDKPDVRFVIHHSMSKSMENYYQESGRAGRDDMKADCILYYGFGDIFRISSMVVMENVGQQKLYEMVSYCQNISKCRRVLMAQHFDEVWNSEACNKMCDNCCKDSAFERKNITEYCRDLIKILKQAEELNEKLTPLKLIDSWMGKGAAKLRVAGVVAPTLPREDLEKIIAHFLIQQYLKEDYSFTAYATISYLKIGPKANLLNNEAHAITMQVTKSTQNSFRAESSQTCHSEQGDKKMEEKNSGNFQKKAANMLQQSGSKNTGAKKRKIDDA
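RECQ1T1 50 nM; forked duplex (20 bp + 30-nt ss tails) 200 nM, ATP 2 mM final; pH 8.0, 2 mM MgCl2, 2.5 ug/ml poly(dI-dC); 15 min compound preincubation; discontinuous kinetic read over 2 h at RT.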
APE1 inh-1 – blocks human APE1 abasic DNA cleavage. P27695. recombinant APE1, TAMRA/BHQ-2 abasic DNA cleavage fluorescence. Potency, µM (series often up to 65.8 µM), for inactives: top-dose activity change, negative = inhibition, usual class: inhibitors. 350,000 tested, 0.35% active. AID 2517;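 note: plate controls were vehicle for no effect and reference inhibitor for full effect; nearly all actives have a fitted effect of over 55% in size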
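Compound pre-exposure to 0.75 nM APE1, 15 min at ambient temperature. Reaction initiated with 50 nM TAMRA/BHQ-2 THF substrate, read immediately in kinetic mode, 525 nm excitation, 598 nm emission.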
FEN1 inh-1 – inhibitors of human flap endonuclease 1. Potency, µM (series often up to 114 µM), without a hit: at the top dose activity change, negative = inhibition, usual class: inhibitors. P39748. Recombinant FEN1 flap cleavage, fluorescence, 15 min. 390,000 tested, 0.35% active; note: % is set by controls: 0 for no effect and ±100 for the full control effect; nearly all actives have a fitted effect of over 65% in size
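FEN1 at 10 nM, compound pretreatment for 15 min (room temperature), 50 nM final substrate to initiate; endpoint reads at 0 and 15 min; DMSO-only plates used as vehicle background.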
DNA dye displace – displaces fluorescent dye from DNA, flagging APE1 artifacts. DNA fluorescent dye displacement counterscreen, fluorescence. shares compounds with APE1 inh-1. 480 tested, 7% active. Potency, µM (top dose mostly 28.5 µM), for the others: top-dose activity change, negative = inhibition, usual class: inhibitors;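 note: loss of thiazole orange fluorescence as the dye is displaced from duplex DNA; 0% = ThO with dsDNA and no compound and -100% = ThO without dsDNA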
Endo IV inh – Endo IV (E. coli) inhibition counter-screen; shares compounds with APE1 inh-1; E. coli Endo IV, fluorogenic AP-site DNA cleavage; Potency, µM (top dose mostly 27.1 µM), without a hit: top-dose activity change, negative = inhibition, actives largely listed as inhibitors; 560 tested, 4% active; AID 2565;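 note: plate controls were uninhibited enzyme wells for no effect and no enzyme buffer wells for full effect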
APE1 inh-2 – APE1 (human) endonuclease inhibition, confirmation; AID 2572; 750 tested, 44% active; shares compounds with APE1 inh-1; purified APE1, fluorogenic abasic-site DNA cleavage; Potency, µM (series often up to 57.1 µM), inactives show top-dose activity change, negative = inhibition, most hits filed as inhibitors; note: % is set by controls: 0 for no effect and ±100 for the full control effect; nearly all actives have a fitted effect of over 30% in size
APE1 FP inh – compounds that displace a DNA probe from human APE1; Potency, µM (top dose mostly 28.5 µM), for the others: at the highest dose activity, negative = inhibition, actives largely listed as inhibitors; 480 tested, 7% active; APE1 binding to TAMRA-labelled double-stranded DNA, fluorescence polarization displacement; AID 2573; shares compounds with APE1 inh-1; note: % is set by controls: 0 for no effect and ±100 for the full control effect
BLM inh – BLM (human) helicase inhibition, confirmation; 220 tested, 40% active; BLM DNA unwinding, fluorescence quenching, biochemical; Potency, µM, inactives show max response, negative = inhibition, actives largely listed as inhibitors; shares compounds with BLM helicase inh-1; AID 2585;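 note: strand separation dequenches TAMRA so unwinding raises red fluorescence; series mostly up to about 69 µM; % is set by controls: 0 for no effect and ±100 for the full control effect; nearly all actives have a fitted effect of over 45% in size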
RECQ1 inh-2 – confirmation of human RECQ1 helicase inhibitors; shares compounds with RECQ1 inh-1; recombinant RECQ1 DNA unwinding, red fluorescence; Potency, µM (doses to about 119 µM), for the others: top-dose activity, negative = inhibition, most hits filed as inhibitors; 1,100 tested, 15% active; AID 504841; note: % is set by controls: 0 for no effect and ±100 for the full control effect; nearly all actives have a fitted effect of over 50% in size
FEN1 inh-2 – FEN1 inhibition, cherry-pick retest | 880 tested, 79% active | FEN1 flap cleavage, TAMRA/BHQ2 fluorogenic DNA substrate | Potency, µM, hits mostly inhibitors | shares compounds with FEN1 inh-1; note: nearly all actives have a fitted effect of over 60% in size
WRN helicase inh-2 – confirmation of human WRN helicase inhibitors; shares compounds with WRN helicase inh-1; WRN helicase DNA unwinding, fluorescence kinetic; Potency, µM (titrated, usually from 57.1 µM), inactives show top-dose activity, negative = inhibition, hits mostly inhibitors; 610 tested, 63% active; note: nearly all actives have a fitted effect of over 65% in size
TO DNA binding – DNA binding via thiazole orange displacement. shares compounds with WRN helicase inh-1. thiazole orange DNA binding displacement, fluorescence. Potency, µM (titrated, usually from 57.1 µM), inactives show at the top dose activity change, negative = inhibition, most hits filed as inhibitors. 610 tested, 10% active;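 note: drop in dye fluorescence marks compound binding to DNA; % is set by controls: 0 for no effect and ±100 for the full control effect; nearly all actives have a fitted effect of over 60% in size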
BLM helicase inh-2 – blocks human BLM helicase in WRN counterscreen; shares compounds with WRN helicase inh-1; Recombinant BLM helicase DNA unwinding, red fluorescence; Potency, µM (top dose mostly 57.1 µM), for inactives: at the top dose activity change, negative = inhibition, hits mostly inhibitors; 610 tested, 60% active; AID 720503; note: nearly all actives have a fitted effect of over 60% in size
Active calls of the source: *; i = inactive; ? = inconclusive; · = no result shown; [ ] = another dose, or the depositor's remark. Calls come from the whole dose curve; as a rule, active = well fitted curve in the direction sought with a large enough effect; inconclusive = small, poorly fitted or top-dose-only effect, or another doubt; inactive = no such curve, though single readings can be large; an effect the other way counts as inactive or inconclusive. Potency is the fitted concentration of half-maximal effect.

SMILES	WRN helicase inh-1	BLM helicase inh-1	RECQ1 inh-1	APE1 inh-1	FEN1 inh-1	DNA dye displace	Endo IV inh	APE1 inh-2	APE1 FP inh	RECQ1 inh-2	FEN1 inh-2	others
CCN(c1ccccc1)S(=O)(=O)c1cc(C(=O)O)ccc1C	-31%[11.6 µM]	-1%	28µM*	16µM*	-7%	·	·	32µM*	·	?	?
CC(=O)Nc1sc2c(c1-c1nc3ccccc3s1)CCN(C(C)C)C2	-25%	212%	?	13µM*	?	6%	13µM*	3.5µM*	2.5µM*	45µM*	12*	BLM inh=459%
O=c1c(O)cccc2cc(O)c(O)c(O)c12	4µM*	13µM*	2.5µM*	0.71µM*	?	·	-2%[57.1 µM]	0.45µM*	·	·	24*
CC(C)(C)n1ncc2c(=O)n(Cc3cccc(Cl)c3Cl)cnc21	·	·	·	20%	-4%	·	·	·	·	·	·
O=c1cc2c(=O)oc3cc(O)c(O)oc3c2c(O)c1O	?	-5%	4.5µM*	0.35µM*	7.1µM*	?	187%	0.13µM*	2%	·	8.5*
COc1cccc2c1C(=O)c1c(O)c3c(c(O)c1C2=O)C[C@](O)(C(=O)CO)C[C@@H]3O[C@H]1C[C@H](N)[C@@H](O)[C@H](C)O1	·	5%	·	·	·	·	·	·	·	·	·
Cc1nc2ccc3nc(NC(=O)c4ccc5c(c4)OCCO5)sc3c2s1	-25%	-9%	-3%	-3%	-21%	·	·	?	·	·	·	BLM inh=?
Cc1cnc(CNc2nc(-c3ccccc3C(F)(F)F)nc3ccccc23)cn1	·	3%	i	-6%	·	·	·	·	·	·	·
COc1cc(/C=C2/SC(=NCc3ccccc3)N(Cc3ccccc3)C2=O)ccc1O	-16%	-15%	-5%	-12%	-22%	·	·	·	·	·	·
N=C1/C(=C\c2ccc(-c3cccc(C(=O)O)c3)o2)C(=O)N=C2SC=C(c3ccccc3)N12	40µM*	-24%	?	40µM*	32µM*	·	·	40µM*	·	?	67*
COCCNC(=O)Nc1cc(C(=O)NCc2ccc(C(C)C)cc2)ccc1N1CCCC1	·	-3%	·	·	-8%	·	·	·	·	·	·
N#C/C(=C\c1cc(O)c(O)c(O)c1)C(N)=O	-30%	?	-23%	3.5µM*	?	4%	160%	?	1%	·	13*
OCCN(Cc1ccccc1)Cc1cccc(Cl)c1Cl	-5%[57.1 µM]	-3%	8%	-6%	-14%	·	·	?	·	·	·
Oc1c(Cl)cc(CN2CCCCC2)c2cccnc12	·	0%	·	26%	·	·	·	·	·	·	·
Cc1ccc(CN2C(=O)N/C(=C\c3ccc(-c4ccc(C(=O)O)cc4C)o3)C2=O)cc1	?	-17%	?	16µM*	45µM*	?	13%	?	0%	·	76*
C=CCc1cccc2cc(C(=O)Nc3ccc(S(=O)(=O)Nc4nnc(CC)s4)cc3)c(=O)oc12	-32%	?	-4%	?	40µM*	·	·	40µM*	·	·	85*
Cn1c(=O)c(C(=O)COC(=O)c2cc(C3CC3)nc3ccccc23)c(N)n(Cc2ccccc2)c1=O	-2%	-13%	-18%	-10%	?	·	·	·	·	·	·
C[C@@H]1[C@H](c2ccccc2)OCCS(=O)(=O)N1Cc1ccc(Cl)cc1	·	·	·	·	-6%	·	·	·	·	·	·
COCCCNc1c2c3c(cccc3[nH]c1=O)C(=O)c1ccccc1-2	28µM*	-10%	25µM*	?	79µM*	·	13µM*	?	4µM*	56µM*	60*
NS(=O)(=O)c1cc2c(cc1Cl)NCNS2(=O)=O	-2%	0%	-8%	-3%	16%	·	-3%[57.1 µM]	-17%	·	·	·
Oc1ccc(-c2cn3c(n2)SCC3)cc1O	4.7µM*	16µM*	2.5µM*	1.6µM*	?	3%	95%	13µM*	-5%	7.1µM*	·	BLM inh=?;WRN helicase inh-2=?;TO DNA binding=30%;BLM helicase inh-2=17µM*
CC(C)(C)NS(=O)(=O)c1cccc(-c2nnc(SCc3ccc(C(=O)O)cc3)n2-c2ccccc2)c1	·	·	·	50%	·	·	·	·	·	·	·
O=C(CSc1nc(-c2ccccc2)nc2ccc(F)cc12)Nc1cccc(C(=O)O)c1	-21%	-10%	-4%	2%	?	·	·	-31%	·	·	·
Cc1c(Cl)cccc1N=Cc1ccc([N+](=O)[O-])s1	-17%	-9%	?	?	14µM*	?	3%	-8%[24.4 µM]	10%	?	13*

Bioassay records as filed in PubChem.
